The values below come from the supplement of paper PMC11417369.

Whole data set: some 25,000 sequences, median “ln(normalized median fluorescence intensity)” near 7.1, cut for the highest 2% near 10. The sample holds the highest values, similar sequences and a random draw of the others, so the mix is not that of the screen.

The test system of this experiment is PfSIP2 AP2 domain 1 (GST-tagged). Put plainly: gcPBM binding intensity (ln(normalized median fluorescence intensity)); higher = stronger DNA binding. The method in brief: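 Using an Agilent 4 × 180k array, primer-extended double-stranded 36-bp intergenic genomic probes and negative controls were exposed for 1 h to GST-fused P. falciparum DNA-binding domains expressed in E. coli. Binding was carried out in 1× PBS with 1% milk, 0.2 mg/ml BSA, 0.5% salmon testes DNA and 0.03% Triton X-100, and protein was detected with Alexa488 anti-GST antibody and a 488 nm scan. Binding intensity is the highest Masliner-normalised natural-log median intensity across replicate spots of either probe orientation.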
As to “ATAAATTTTTAAAAATATGAATTATGTAATTTGTGA [CACACA_negctrl_site1621]”, the “gcPBM binding intensity (ln)” value was determined as 6.92.
The figure for “ATCATAAATTATTATACACACAATACGTGACCTATT [CACACA_site1906]” is 7.06; for “GTAGATATTTATTGAGTGCATGTTATAAAGGGAAAA [GTGCAC_site9481]” it is 9.62; for “ACATGAATATATACACGTACATATATACATATATAT [XGTACX_site5872]” it is 7.42.
For the sequence “TATACTTTATATATTTTGTATATATATTTTTTTTAT [TGCATGCA_negctrl_site530]”, the “gcPBM binding intensity (ln)” value came out at 7.
With “GATATATAAATAGATACACACATACATACATACATA [CACACA_site6260]” the figure was 7.18.
With “TATATATATATATTCACACATAAATATATGCACCCA [CACACA_site4263]” the figure was 11.6.
Turning to “TATATAAAAAATAGGTGGTCAACTTAAATATTTTAT [XGTACX_site4495]”, the “gcPBM binding intensity (ln)” value turned out to be 7.16.
With ATATTTTTATATGAGGTGCATATAATGACAATTAAG, the “gcPBM binding intensity (ln)” value was determined as 10.6.
Turning to “TACAAACAATTAAACAAACACACATATACATGTATA [CACACA_site2061]”, the “gcPBM binding intensity (ln)” value worked out at 6.92.
The figure for “CGTTATATAATAAAGGTGCATAGATATATCATTATA [GTGCAC_site9774]” is 10.5.
“ATATTTATATATAGTAGTACTTTCAATAATTTAAAT [XGTACX_site7276]”: the “gcPBM binding intensity (ln)” value was found to be 7.05.
With “AAATATTTATAAATTGCACACAAATAATAACATTAT [CACACA_site8737]” the figure was 7; with “AACATACCCATATACACACACACATAAATACAGATA [CACACA_site4744]”, 7.3.
The figure for “TGATAAGTATACTAAAGTACATGAAAAATAACTTCC [XGTACX_site6908]” is 6.87; for “TCCTTATATTTGCACACACACACAAGAAAATGAAAA [CACACA_site6613]” it is 8.3.
The figure for “CTTATTGATTTAAAAAGTACATATATGTATATACAC [XGTACX_site4072]” is 7.05.
“TTTTGTTCATACAAATTGGAACAAGACAAAAATATA [XGTACX_negctrl_site327]”: the “gcPBM binding intensity (ln)” value came out at 7.16.
The figure for “TAAATTTTTAAATACACACATACACCCATACAGACA [CACACA_site548]” is 7.51.
The figure for “TTTGATTTTAATGTGTGTACACATTTATTTATATAA [XGTACX_site4806]” is 7.74.
The figure for “TTTTTTTTTTTTTCAAGTACATATATATATATATAA [XGTACX_site2098]” is 7.58; for “TACAATTCGTAATACACACACATATAAATAAATATT [CACACA_site7720]” it is 7.28.
“TTTAATATTATTATTTTACACACTTTTTTCCTTTTA [CACACA_site8780]”: the “gcPBM binding intensity (ln)” value was found to be 6.64.
ATTTTAAAAAGGATAGTGCAAATGTTAAAATAGGAC: the “gcPBM binding intensity (ln)” value stood at 8.74.
The figure for “TATAAAAATAAGCACACACACAAATATAGATTTATT [CACACA_site6558]” is 6.98.
The figure for “ATTTATTTATACAAAGTGCAATATTTTGTTAAAGTC [GTGCAC_site9618]” is 7.89; for “AATATTTGCCTATGTTGTACTGACATTTTTTTAAGT [XGTACX_site6836]” it is 7.06.
As for ACTTTAACCTGAACGGTGCATAAAATTTTGGCATTA, the “gcPBM binding intensity (ln)” value came to 10.8.
Turning to “TTAAAGTTACATTCGACACACACATAACAACTAAAT [CACACA_site9130]”, the “gcPBM binding intensity (ln)” value came to 7.1.
In the case of “TTGCATATTTCTAATTGTACATTATTTTATTTTATA [XGTACX_site8451]”, the “gcPBM binding intensity (ln)” value was determined as 6.96.
As to AGTGTGTGTAATAAAGTGCATTAAAAATGACACGTA, the “gcPBM binding intensity (ln)” value was determined as 8.55.
As to “CATTTTTTGCTTTCAACACACATACAATATAAATAA [CACACA_site7858]”, the “gcPBM binding intensity (ln)” value stood at 7.27.
Take “ATATATATATAGTGCACACATATAAAATATATATAA [CACACA_site2745]”: the “gcPBM binding intensity (ln)” value worked out at 10.3.
For the sequence “TTTTGAAGTAACAAATAAATAAATAAATATATAAAA [GTGCAC_negctrl_site517]”, the “gcPBM binding intensity (ln)” value is 6.92.
The figure for “TTACTTAAATATAAGTGTCCTCAAAAAAAAAAAAAA [XGTACX_site460]” is 6.94; for “AAAAAAAAAAAAAGTGCACACATAAAAATATGATCT [CACACA_site8090]” it is 11.2.
The figure for “AAAAAAAAAAAAAAAAAAATATATTATATATATATA [XGTACX_negctrl_site467]” is 9.19.
Consider “ATATAAATACGGTGTGCACACACATAATATATATAT [CACACA_site2271]”, for which the “gcPBM binding intensity (ln)” value stood at 8.98.
On to “TTTTTTTTTTTTTTGGTGCAGTTCACATATTATATA [GTGCAC_site9996]”, for which the “gcPBM binding intensity (ln)” value turned out to be 9.48.
With “TTATTTATGATATATACACACTAACATTATTTATCC [CACACA_site6720]” the figure was 6.95.
As for “ATTATAAAAGAATTTTTTTTTATTTCATTAAAATAT [CACACA_negctrl_site1137]”, the “gcPBM binding intensity (ln)” value was 6.57.
The figure for TATATTTTATATATGGTGCAACTTTTATTTAAATAA is 10.6; for “ATATTATAATTGAAGGTGCAAAATGTAATATAGATA [GTGCAC_site9661]” it is 10.6.
With “ATTTATTTATTTAGCTGTACATTTATACAGAACGAT [XGTACX_site3336]” the figure was 7; with “AAATATAAGAAAAAGGTGCTTTTTTTTTTTTTTTTT [GTGCAC_site9700]”, 8.42.
With “AATATATGGTTTCATGATATTAAATTCAAAATAATG [CACACA_negctrl_site318]” the figure was 6.75.
With TATCATGTTTTTATGGTGCATGAAATCACACATTGA, the “gcPBM binding intensity (ln)” value was found to be 9.32.
The figure for CTTTCGGTTGGAGAGGTGCGCTTCTCCTTTATAATA is 11.
As for “TTGATTTCATTTTAAGTGCATAACTAATATTATATA [GTGCAC_site9713]”, the “gcPBM binding intensity (ln)” value was 8.07.
The figure for “ACACTTAAATATTGTTGTACAAAATGATAAAATGTA [XGTACX_site4588]” is 7.13; for “TATGTAAAAAGAGAAAAAAAAAAGAACGATAATTTC [CACACA_negctrl_site946]” it is 6.58; for “ATAATAAATACACTAGTGCAAAATAATATATGTACT [GTGCAC_site9707]” it is 8.13.
For the sequence “AAAAAAAAAAATTAAAGTACAAAAATATTAAAAATA [XGTACX_site6517]”, the “gcPBM binding intensity (ln)” value was determined as 6.8.
As for ATATATATATATATAGTGCACATTTATATAATTATT, the “gcPBM binding intensity (ln)” value came out at 10.6.
With TAGGTACATAAATTGGTGCAAAGTGTACATATATAT the figure was 9.97; with CCATGTAGTGAATAGGTGCATATCAAAAAAAAAAAA, 11; with CTTTTAGAATAATCAGTGCAAAAAAAAAAAAAAAAA, 8.42.
With “ATATGAAGTTATATAGTGCACATGTACAACCAAATC [GTGCAC_site9974]” the figure was 10.4; with “ATATCGTTATTTTTATGTACTAAAATATTTAATTAT [XGTACX_site3516]”, 7.09.
“TATAACTTTTATAGGTGTACCCAATATTATATATAG [XGTACX_site7673]”: the “gcPBM binding intensity (ln)” value was determined as 6.97.
“GAAATTATGTAAAAAAGTACTAACATACATATATAT [XGTACX_site1794]”: the “gcPBM binding intensity (ln)” value came to 7.18.
The figure for “TGGCTTATTCAGAAATGTACACATATAAATATATAT [XGTACX_site3765]” is 7.11; for “AAATAAATAAATATACGTACATATATATAATATATA [XGTACX_site5124]” it is 7.23; for “ATTGTAAGGAAACACACACACATATATATGTATATA [CACACA_site676]” it is 7.07.
With “TTTTTTTTTTTTTTGTGTACATATAATGCACATTAT [XGTACX_site6505]”, the “gcPBM binding intensity (ln)” value is 8.07.
For the sequence “CATGTATTTTATATTACACACTAATATTATATATAT [CACACA_site1508]”, the “gcPBM binding intensity (ln)” value is 7.51.
In the case of “TAAAAATAATATTAATGTACATTACATATTAATATA [XGTACX_site1019]”, the “gcPBM binding intensity (ln)” value was found to be 6.83.
Consider “AAAATATAAAGTATTTGTACATAATATATTTTTAAA [XGTACX_site3494]”, for which the “gcPBM binding intensity (ln)” value was determined as 6.81.
As for “GCAAAGCACAAATATGCATGTAGATATAGAATAATG [TGCATGCA_site382]”, the “gcPBM binding intensity (ln)” value stood at 7.68.
Regarding “TACGTAATAATATGCACACAAATAAACTTTATAAAT [CACACA_site3501]”, the “gcPBM binding intensity (ln)” value amounted to 8.22.
The figure for “AACATTTTAAATTATACACACATTTTGAATATATAT [CACACA_site3470]” is 7.2; for “TACTTATTTGATTGGGTGCATATATATAGTATGTAT [GTGCAC_site9845]” it is 10.6.
With “ATATCATTTTCCTGCACACATAAATTTATATAATAT [CACACA_site1048]” the figure was 7.82; with “TATATATTAATCAAAGTGCAATAATAAAATAAAAGT [GTGCAC_site9490]”, 8.38; with “TCACCATATAAACGTGCACACTACAAAAATATATAA [CACACA_site5413]”, 11.
Turning to “TATAATGCTCTTCTTTGTACATATTATGATTATATT [XGTACX_site2332]”, the “gcPBM binding intensity (ln)” value stood at 7.15.
For “TTTATATCATTTCTTAAAAAAAAGGAGGTAATAGAC [TGCATGCA_negctrl_site555]”, the “gcPBM binding intensity (ln)” value was 8.44.
On to “TTTCTATATTGGCATACATGCAAGAACGAAAAGATT [TGCATGCA_site117]”, for which the “gcPBM binding intensity (ln)” value is 7.09.
The figure for “AATACAATAAAATAGTGTACATATATATTATGTATA [XGTACX_site8258]” is 6.93.
In the case of “TAACAATTAATAAAAGGTACACTTGAATATGCACCA [XGTACX_site2717]”, the “gcPBM binding intensity (ln)” value turned out to be 10.5.
“TATATAGAGAGATATGCACACTGTATGAATGCCCCC [CACACA_site5476]”: the “gcPBM binding intensity (ln)” value is 9.53.
The figure for “AGAGACACTTTTTATTGTACAAGAGGAGGTTACCTT [XGTACX_site8768]” is 6.61.
With “GATAAAATCACTGGTGCATGTAGATATATAATATTA [TGCATGCA_site589]” the figure was 10.5.
With “ATTCCTTGGTTGTATAGTACTTTGGTTAAACATAAA [XGTACX_site6967]”, the “gcPBM binding intensity (ln)” value came out at 7.4.
The figure for “TATAATAATATTTATTGTACAATTAGTTTAATTCAT [XGTACX_site272]” is 7.08.
For “TGTATATGTGAAGCAAGGGATGCGGCAGACATAACA [CACACA_negctrl_site1339]”, the “gcPBM binding intensity (ln)” value turned out to be 7.07.
The figure for “TGTTAAAAAATGGATGCACACATTAAATAAAAAGTA [CACACA_site1660]” is 8.9; for “TTTTTTTTTGGGTGTACACATGAATATATATTTTTT [CACACA_site5254]” it is 7.83.
With TTATACAGGACAATAGTGCACATAAATATATGTATA the figure was 10.6; with “AAAATTAAAAATAACACACACATATATATATTTATA [CACACA_site2776]”, 6.9; with “GTTCAATTATTTTTATGTACATATATTTTTTTCTTT [XGTACX_site2505]”, 7.46.
